Only some compounds are listed: those with a hit (about 19% of all), similar ones and a draw of the others.
DT40 TDP1 CPT – qHTS for Inhibitors of human tyrosyl-DNA phosphodiesterase 1 (TDP1): qHTS in cells in presence of CPT. chicken DT40 Tdp1-/-;hTDP1 cells + 20 nM CPT, ATP luminescence, 48 h. Potency, µM (doses to about 46.2 µM), most hits filed as inhibitors. hit rate 12% among 420,000. AID 686979, 2013; note: nearly all actives have a fitted effect of over 55% in size
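Chicken DT40 Tdp1-/- cells complemented with human TDP1, 400 cells/well, exposed to compounds plus 20 nM camptothecin for at least 48 h at 37 C; viability read as ATP content by CellTiter-Glo luminescence.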
HT1080-NT tox – qHTS for induction of synthetic lethality in tumor cells producing 2HG: qHTS for the HT-1080-NT fibrosarcoma cell line | HT-1080-NT fibrosarcoma viability, CellTiter-Glo ATP luminescence, 48 h | Potency, µM (top dose mostly 46.1 µM), hits mostly cytotoxic | hit rate 1.6% among 360,000;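 note: NT is the 2HG producing partner of a matched IDH1 knockdown line; nearly all actives have a fitted effect of over 55% in size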
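Read-out is CellTiter-Glo luminescence after 10 minutes at room temperature, following 48 hours' compound treatment of HT-1080-NT cells (750 cells/well, RPMI, 5% FBS, 37 degrees C).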
HT1080 IDH1KD tx – qHTS for induction of synthetic lethality in tumor cells producing 2HG: qHTS for the HT-1080-IDH1KD cell line; hit rate 2% among 360,000; AID 686971, 2013; HT-1080 IDH1 knockdown viability, ATP luminescence, 48 h; Potency, µM (doses to about 46.1 µM), actives largely listed as cytotoxic
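% activity derives from luminescence (CellTiter-Glo), normalised to DMSO and no-cell wells. HT-1080-IDH1KD cells, 750/well, had 48 h compound exposure at 37 °C.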
TDP1 cell noCPT – qHTS for Inhibitors of human tyrosyl-DNA phosphodiesterase 1 (TDP1): qHTS in cells in absence of CPT. DT40 Tdp1-/- hTDP1 cells, no CPT, ATP luminescence, 48 h. Potency, µM (doses to about 46.2 µM), hits mostly inhibitors. hit rate 15% among 420,000. AID 686978, 2013; note: nearly all actives have a fitted effect of over 55% in size
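Compound effects on proliferation are scored in DT40 Tdp1-/-;hTDP1 cells in the absence of CPT. ATP levels (CellTiter-Glo luminescence) are recorded after a ≥48 hr, 37 °C incubation.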
ELG1 DNA repair – qHTS screen for small molecules that inhibit ELG1-dependent DNA repair in human embryonic kidney (HEK293T) cells expressing luciferase-tagged ELG1. HEK293T ELG1-luciferase reporter, luminescence, 16 h; DNA damage induced by 5-fluorouridine. Potency, µM (doses to about 46.1 µM), usual class: inhibitors. hit rate 2.3% among 330,000. AID 504467, 2011; note: nearly all actives have a fitted effect of over 55% in size
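Cells (2,000 per well) received 5-fluorouridine plus test compound or DMSO and were incubated 16 hr at 37 °C, 5% CO2. Luciferase activity was read by luminescence 30 min after ONE-Glo addition; signal suppression marked inhibition of damage-induced ELG1 function.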
IL1B secr inh – qHTS for Inhibitors of Inflammasome Signaling: IL-1-beta AlphaLISA Primary Screen; hit rate 4.7% among 360,000; THP-1 LPS/ATP IL-1B secretion, AlphaLISA, 16 h; active compounds read low; activity change, % at 57.5 µM; in the data active = activity change below about -50%; inconclusive = mostly about -30% to -49%
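Secreted IL-1B measured by AlphaLISA bead assay after 16 h compound exposure of THP-1 cells; compounds (final up to 57.5 uM) added 1 h before LPS (250 ng/mL) and ATP (1.25 mM) stimulation; lower signal means less secretion.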
Hits are given with their value; [ ] = dose if it differs, or a comment. Unless noted, calls come from the whole dose curve; as a rule, active = well fitted curve in the direction sought with a large enough effect; inconclusive = small, poorly fitted or top-dose-only effect, or another doubt; inactive = no such curve, though single readings can be large; an effect the other way counts as inactive or inconclusive.

Cc1c(Cl)cccc1NC(=O)CS(=O)(=O)c1ccccc1 was read as DT40 TDP1 CPT inactive, HT1080-NT tox inactive, HT1080 IDH1KD tx inactive, TDP1 cell noCPT inactive, ELG1 DNA repair inactive and IL1B secr inh inactive.
For COc1ccccc1N1CCN(C2CCCN(C(=O)c3cc(C4CC4)on3)C2)CC1 (configuration not stated) the results were DT40 TDP1 CPT inactive, HT1080-NT tox inactive, HT1080 IDH1KD tx inactive, TDP1 cell noCPT inactive, ELG1 DNA repair inactive and IL1B secr inh inactive.
`CN(c1ccc(F)cc1)S(=O)(=O)c1ccc(Cl)c(C(=O)NC2(C)CCS(=O)(=O)C2)c1` (configuration not stated) gave DT40 TDP1 CPT inactive, HT1080-NT tox inactive, HT1080 IDH1KD tx inactive, TDP1 cell noCPT inconclusive, ELG1 DNA repair inactive and IL1B secr inh inactive.
CC(=O)Nc1ccc(-c2csc(N/N=C(/C)c3ccccc3)n2)cc1 was read as DT40 TDP1 CPT 21µM, HT1080-NT tox inactive, HT1080 IDH1KD tx inactive, TDP1 cell noCPT 9.2µM, ELG1 DNA repair 21µM and IL1B secr inh -70.
Screening CC1CCCN(CCCNC(=O)c2ccc3c(c2)N(Cc2ccccc2F)C(=O)c2ccccc2S3(=O)=O)C1 (configuration not stated) returned DT40 TDP1 CPT 23µM, HT1080-NT tox 26µM, HT1080 IDH1KD tx inconclusive, TDP1 cell noCPT 15µM, ELG1 DNA repair inactive and IL1B secr inh -65.
CCOC(=O)c1cccc(NC(=O)CCc2c(C)nn(-c3ccc(N4CCOCC4)nn3)c2C)c1 was read as DT40 TDP1 CPT 29µM and TDP1 cell noCPT inconclusive.
`COc1ccc(Cl)cc1NC(=O)CN(C)CC(=O)Nc1ccc(C)cc1Br` gave DT40 TDP1 CPT inactive, HT1080-NT tox inactive, HT1080 IDH1KD tx inactive, TDP1 cell noCPT inconclusive, ELG1 DNA repair inconclusive and IL1B secr inh -67.
CC(C)(c1ccccc1)c1ccc(OCCN2CCOCC2)cc1 was read as DT40 TDP1 CPT inconclusive, HT1080-NT tox inactive, HT1080 IDH1KD tx inactive, TDP1 cell noCPT 16µM, ELG1 DNA repair inactive and IL1B secr inh inactive.
Cc1cc(NC(=O)COC(=O)CCS(=O)(=O)c2cc(Cl)ccc2Cl)no1 was read as DT40 TDP1 CPT inconclusive, HT1080-NT tox inactive, HT1080 IDH1KD tx inactive, TDP1 cell noCPT inconclusive, ELG1 DNA repair inactive and IL1B secr inh inactive.
Screening CN1CCN(c2ccc(CNC(=O)C3Cc4c(-c5ccc(Cl)cc5)ccnc4O3)cc2)CC1 (configuration not stated) returned DT40 TDP1 CPT inconclusive, HT1080-NT tox inconclusive, HT1080 IDH1KD tx inconclusive, TDP1 cell noCPT 16µM and IL1B secr inh inconclusive.
For CC(C)C(=O)Nc1ccc2nc(SCC(=O)N3CCc4ccccc43)sc2c1 the results were DT40 TDP1 CPT 10µM and TDP1 cell noCPT 4.1µM.
Cc1cccn2c(=O)cc(COc3ccc(NC(=O)C(C)C)cc3)nc12 was read as DT40 TDP1 CPT inactive and TDP1 cell noCPT inactive.
CCN(CC)S(=O)(=O)c1cccc(C(=O)Nc2ccccc2C(=O)Nc2ccc(OC)cc2)c1 was read as DT40 TDP1 CPT 10.3µM and TDP1 cell noCPT 10.3µM.
CCN(CC)S(=O)(=O)c1ccc(OC)c(NC(=O)c2sc3ccccc3c2Cl)c1 was read as DT40 TDP1 CPT inactive and TDP1 cell noCPT inactive.
Cc1cc(=O)n2nc(N3CCC(C(=O)Nc4ccc(Br)c(C)c4)CC3)sc2n1 was read as DT40 TDP1 CPT 15µM and TDP1 cell noCPT inactive.
For CCc1ccc(-n2c(C)cc(/C=N/NC(=O)c3ccncc3)c2C)cc1 the results were DT40 TDP1 CPT 13µM, HT1080-NT tox inactive, HT1080 IDH1KD tx inactive, TDP1 cell noCPT inconclusive, ELG1 DNA repair inconclusive and IL1B secr inh inactive.
`COc1ccccc1NC(=O)CN1CCN(CC(=O)Nc2cc(NC(C)=O)ccc2OC)CC1` gave DT40 TDP1 CPT inconclusive, HT1080-NT tox inactive, HT1080 IDH1KD tx inactive, TDP1 cell noCPT inconclusive, ELG1 DNA repair inconclusive and IL1B secr inh inactive.
Screening COc1cc(OC)cc(C(=O)Nc2cccc(NC(=O)c3cc(OC)cc(OC)c3)n2)c1 returned DT40 TDP1 CPT inconclusive, HT1080-NT tox inactive, HT1080 IDH1KD tx inactive, TDP1 cell noCPT inconclusive and IL1B secr inh inactive.
For O=C1CC(c2cc([N+](=O)[O-])ccc2Cl)c2c(ccc3ccccc23)N1 (configuration not stated) the results were DT40 TDP1 CPT 16µM, HT1080-NT tox inconclusive, HT1080 IDH1KD tx inconclusive, TDP1 cell noCPT 15µM, ELG1 DNA repair inconclusive and IL1B secr inh inactive.
For CC1=CC(C)(C)N2C(=O)C(=Nc3ccc(O)cc3)c3cccc1c32 the results were DT40 TDP1 CPT 4.1µM, HT1080-NT tox 16µM, HT1080 IDH1KD tx 26µM, TDP1 cell noCPT 3.3µM, ELG1 DNA repair inactive and IL1B secr inh -53.
O=C(Nc1ccc(N2CCOCC2)c(S(=O)(=O)Nc2ccccc2Cl)c1)c1ccccc1 was read as DT40 TDP1 CPT inconclusive, HT1080-NT tox inactive, HT1080 IDH1KD tx inactive, TDP1 cell noCPT inconclusive, ELG1 DNA repair 18.3µM and IL1B secr inh inactive.
For C/C(=N\NC(=S)Nc1ccc(C)c(C)c1)c1ccc(N2CCOCC2)cc1 the results were DT40 TDP1 CPT 5.8µM, HT1080-NT tox inactive, HT1080 IDH1KD tx inactive, TDP1 cell noCPT 5.8µM, ELG1 DNA repair 23.1µM and IL1B secr inh inactive.
For CC(=O)Nc1nc2ccccc2[nH]1 the results were DT40 TDP1 CPT inactive, HT1080-NT tox inactive, HT1080 IDH1KD tx inactive, TDP1 cell noCPT inactive, ELG1 DNA repair inactive and IL1B secr inh inactive.
For O=C(CSc1nccn1Cc1ccc(F)cc1)Nc1ccc2c(c1)OCCO2 the results were DT40 TDP1 CPT inactive and TDP1 cell noCPT inactive.
`COc1ccccc1C(CNc1ncnc2sc(C)c(C)c12)N(C)C` (configuration not stated) gave DT40 TDP1 CPT inconclusive, HT1080-NT tox inactive, HT1080 IDH1KD tx inactive, TDP1 cell noCPT 21µM, ELG1 DNA repair inactive and IL1B secr inh inactive.
CCc1ccc2[nH]c(=O)c(CN(CCN(C)C)C(=S)NCc3ccco3)cc2c1 was read as DT40 TDP1 CPT inconclusive, HT1080-NT tox inactive, HT1080 IDH1KD tx inconclusive, TDP1 cell noCPT inconclusive, ELG1 DNA repair inactive and IL1B secr inh -74.
